Bioassay records (PubChem BioAssay)
CYP2C19 activ = cytochrome P450 2C19 (human) activation. P33261. recombinant CYP2C19, luciferin-H EGE luminescence; hits give high values; 0 = fully inhibited enzyme, 1 = untreated enzyme. activation factor at 5 µM. 96,000 tested, under 10 active;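 active means activation factor of at least 2 at 5 µM in the primary screen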;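 further: 0 = wells with 2.5 mM tranylcypromine and 1 = vehicle-only wells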
Target sequence (P33261 whole entry, looked up): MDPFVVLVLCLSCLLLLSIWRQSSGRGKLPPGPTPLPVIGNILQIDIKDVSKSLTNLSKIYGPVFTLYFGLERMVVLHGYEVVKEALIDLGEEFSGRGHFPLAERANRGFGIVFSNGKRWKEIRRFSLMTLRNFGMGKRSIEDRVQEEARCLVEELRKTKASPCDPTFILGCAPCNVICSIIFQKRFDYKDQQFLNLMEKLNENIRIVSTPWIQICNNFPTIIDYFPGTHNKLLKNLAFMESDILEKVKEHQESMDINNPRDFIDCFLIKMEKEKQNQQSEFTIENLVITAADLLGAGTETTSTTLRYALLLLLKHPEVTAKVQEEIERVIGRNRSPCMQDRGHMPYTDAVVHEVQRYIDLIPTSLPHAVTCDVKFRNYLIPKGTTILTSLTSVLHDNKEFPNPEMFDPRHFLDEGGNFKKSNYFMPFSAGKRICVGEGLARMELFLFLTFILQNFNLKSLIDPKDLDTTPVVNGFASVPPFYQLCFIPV
CYP2C19 inhib = inhibitors of human CYP2C19; AID 778; CYP2C19 Supersomes, luciferin-H EGE luminescence, 30 min; inhibition, % at 5 µM; P33261; actives 21% (n = 96,000);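 active means CYP2C19 inhibition above a set limit at 5 µM in the primary screen, cut at about 50% in these data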;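 further: plate controls were negative control wells for no effect and 2.5 mM tranylcypromine positive control for full effect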
CYP2C9 inh = human CYP2C9 inhibition | actives 20% (n = 96,000) | AID 777 | CYP2C9 Supersomes, luciferin-H conversion, luminescence | inhibition, % at 5 µM | P11712;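 active means blocking of liver enzyme CYP2C9 beyond about 50% at 5 µM, limit read from the data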
CYP2C9 activ = activators of human CYP2C9. recombinant CYP2C9, luciferin-H conversion, luminescence; hits give high values; factor 1 = untreated enzyme, 0 = blocked. actives 1.4% (n = 96,000). P11712. activation factor at 5 µM. AID 1024;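 active means activation factor of 2 or more for CYP2C9 at a 5 µM dose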;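 further: 0 = sulfaphenazole-blocked wells and 1 = vehicle-only wells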
Cav3 T inh = blocks human Cav3.2 T-type calcium channel. actives 4% (n = 100,000). B-score at 10 µM. AID 449739. Cav3.2-expressing cells, Fluo-4 calcium fluorescence FDSS; hits give low values;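 active means single-dose well whose peak fluorescence ratio is a statistical outlier from its plate by either plate-standardised score or position-corrected B-score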
Active calls of the source: *. Hits are enriched below; roughly 27% of the tested compounds scored in any of these assays.

How did O=C(CSc1c(Cl)cccc1Cl)N1CCC(c2nc3ccccc3s2)CC1 do in these assays?
CYP2C19 activ: 1; CYP2C19 inhib: 0.5; CYP2C9 inh: 28.3; CYP2C9 activ: 0.7

How did CCCCCCC(=O)Nc1nc(C)c(-c2csc(Nc3cc(Cl)ccc3C)n2)s1 do in these assays?
CYP2C19 activ: 0.6; CYP2C19 inhib: 36.9; CYP2C9 inh: 37.6; CYP2C9 activ: 0.6; Cav3 T inh: -0.749

What do the screens show for `CC1(C)CC(=O)c2c(-c3cccnc3)n[nH]c2C1`?
CYP2C19 activ: 0.9; CYP2C19 inhib: 13.4; CYP2C9 inh: -6.4; CYP2C9 activ: 1.1; Cav3 T inh: 1.58

How did CSc1nc(C)cc(-n2ccc(=O)[nH]c2=O)n1 do in these assays?
CYP2C19 activ: 1.2; CYP2C19 inhib: -20.4; CYP2C9 inh: -25.7; CYP2C9 activ: 1.3; Cav3 T inh: 0.157

What do the screens show for `CCOC(=O)CNC(=O)CSc1nc(C)cc(C)c1C#N`?
CYP2C19 activ: 0.2; CYP2C19 inhib: 82.6*; CYP2C9 inh: -91.5; CYP2C9 activ: 1.9; Cav3 T inh: 0.898

How did CCOc1[nH]n(-c2ccc(Cl)cc2)c(=O)c1C=Nc1ccc(C)cc1 do in these assays?
CYP2C19 activ: 1; CYP2C19 inhib: 1.7; CYP2C9 inh: 14.4; CYP2C9 activ: 0.9; Cav3 T inh: 0.167

Results for COc1ccc(NC(=O)C(NC(C)=O)C(=O)NCc2ccc(F)cc2)cc1 (stereo not given) ?
CYP2C19 activ: 0.5; CYP2C19 inhib: 53.8*; CYP2C9 inh: 14.9; CYP2C9 activ: 0.9

Results for COc1cc(OC)cc(C(=O)NCC(=O)N2CCC(C)CC2)c1 ?
Cav3 T inh: 0.504

What do the screens show for `COC(=O)c1ccc(NC(=O)C2CC(=O)N(c3cc(C)ccc3C)C2)cc1` (stereo not given)?
CYP2C19 activ: 0.9; CYP2C19 inhib: 8.5; CYP2C9 inh: -19.8; CYP2C9 activ: 1.2; Cav3 T inh: -0.331

Results for CNC(=S)N1CCN(c2ccc(OC)cc2)CC1 ?
CYP2C19 activ: 0.3; CYP2C19 inhib: 70.3*; CYP2C9 inh: 15.3; CYP2C9 activ: 0.8; Cav3 T inh: 1

Results for CCc1ccc(OCCNC(=O)c2ccccc2SCc2ccccc2)cc1 ?
CYP2C19 activ: 0.7; CYP2C19 inhib: 27.0; CYP2C9 inh: 45.3; CYP2C9 activ: 0.5; Cav3 T inh: -6.79*

How did O=C(O)C1C2CCC(C2)C1C(=O)Nc1nc2ccccc2s1 (stereo not given) do in these assays?
CYP2C19 activ: 1; CYP2C19 inhib: 3.4; CYP2C9 inh: 12.9; CYP2C9 activ: 0.9; Cav3 T inh: 0.28

How did CN(C)S(=O)(=O)c1cccc(-c2nnc(SCc3ccc4c(c3)OCCO4)o2)c1 do in these assays?
CYP2C19 activ: 0.4; CYP2C19 inhib: 64.0*; CYP2C9 inh: 92.5*; CYP2C9 activ: 0.1; Cav3 T inh: 0.12

How did CC(C)C(c1nnnn1Cc1cccs1)N1CCN(c2ccccc2)CC1 (stereo not given) do in these assays?
CYP2C19 activ: 1; CYP2C19 inhib: -1.8; CYP2C9 inh: 5.4; CYP2C9 activ: 0.9; Cav3 T inh: -0.576

Results for COc1ccc(CN2C(=O)[C@@H]3C(c4ccccc4Cl)=NO[C@@H]3C2=O)cc1 ?
CYP2C19 activ: 0.1; CYP2C19 inhib: 86.8*; CYP2C9 inh: 70.0*; CYP2C9 activ: 0.3; Cav3 T inh: -2.21

Results for Cc1cc(C)c(C#N)c(SCS(=O)Cc2ccccc2)n1 (stereo not given) ?
CYP2C19 activ: 0.3; CYP2C19 inhib: 68.4*; CYP2C9 inh: 23.2; CYP2C9 activ: 0.8; Cav3 T inh: -0.448

Results for CCCCc1nnc(NC(=O)CSc2nc(=O)cc(N)n2-c2cccc(C)c2)s1 ?
CYP2C19 activ: 1.1; CYP2C19 inhib: -13.8; CYP2C9 inh: -11.2; CYP2C9 activ: 1.1; Cav3 T inh: 0.201

Results for O=C1c2ccccc2C(Nc2cccc(C(F)(F)F)c2)N1Cc1ccco1 (stereo not given) ?
CYP2C19 activ: 0.3; CYP2C19 inhib: 67.9*; CYP2C9 inh: 60.0*; CYP2C9 activ: 0.4; Cav3 T inh: -5.24*

Results for COc1ccc(C)cc1Cn1c(S(C)(=O)=O)nc2ccccc21 ?
CYP2C19 activ: 0; CYP2C19 inhib: 98.0*; CYP2C9 inh: 61.8*; CYP2C9 activ: 0.4; Cav3 T inh: -1.13

Results for CCCCC1(C)OC(=O)C(=Cc2ccc(N(CC)CC)cc2)C(=O)O1 (stereo not given) ?
CYP2C19 activ: 0.5; CYP2C19 inhib: 53.5*; CYP2C9 inh: 4.4; CYP2C9 activ: 1; Cav3 T inh: -0.76

What do the screens show for `O=C(c1oc(=O)c2ccccc2c1-c1ccccc1)N1CCC(O)CC1`?
CYP2C19 activ: 0.6; CYP2C19 inhib: 42.9; CYP2C9 inh: 23.3; CYP2C9 activ: 0.8; Cav3 T inh: 0.298

Results for CCCCC1CC(C)(C(=O)CSc2nc3ccccc3s2)OC1=O (stereo not given) ?
CYP2C19 activ: 1; CYP2C19 inhib: 3.7; CYP2C9 inh: 77.7*; CYP2C9 activ: 0.2; Cav3 T inh: 0.0619

How did CC1CCN(C(c2ccc(N(C)C)cc2)c2nnnn2C(C)(C)C)CC1 (stereo not given) do in these assays?
CYP2C19 activ: 0.4; CYP2C19 inhib: 59.5*; CYP2C9 inh: 22.8; CYP2C9 activ: 0.8

What do the screens show for `O=C(O)c1cccc(COCC(F)(F)C(F)F)c1`?
CYP2C19 activ: 1.1; CYP2C19 inhib: -13.3; CYP2C9 inh: -2.7; CYP2C9 activ: 1; Cav3 T inh: 0.141

What do the screens show for `CCOC(=O)c1cc(-c2ccc(C)cc2)n(CC(=O)NCc2ccco2)c1C`?
CYP2C19 activ: 0.2; CYP2C19 inhib: 83.1*; CYP2C9 inh: 77.3*; CYP2C9 activ: 0.2; Cav3 T inh: -0.517

What do the screens show for `COc1cccc(-n2ccnc2SCC(=O)Nc2cc(OC)ccc2OC)c1`?
CYP2C19 activ: 0.1; CYP2C19 inhib: 88.7*; CYP2C9 inh: -19.5; CYP2C9 activ: 1.2

What do the screens show for `Cc1[nH]c2ccc3c(ncn3CCC#N)c2c1C`?
CYP2C19 activ: 1; CYP2C19 inhib: 2.3; CYP2C9 inh: 10.6; CYP2C9 activ: 0.9; Cav3 T inh: -0.11

What do the screens show for `CCc1cccc(NC(=O)CN(C)S(=O)(=O)c2cccc3nsnc23)c1`?
Cav3 T inh: -1.39

What do the screens show for `O=C(COC(=O)C(Cc1ccccc1)NC(=O)c1ccco1)NC1CC1` (stereo not given)?
CYP2C19 activ: 0.5; CYP2C19 inhib: 48.9; CYP2C9 inh: 40.8; CYP2C9 activ: 0.6; Cav3 T inh: 1.55

Results for O=C(Cn1c(C(F)(F)F)nc2ccccc21)c1ccc(Cl)cc1 ?
CYP2C19 activ: 0; CYP2C19 inhib: 99.6*; CYP2C9 inh: 43.9; CYP2C9 activ: 0.6; Cav3 T inh: 0.729

What do the screens show for `O=C(NCC(F)(F)F)Nc1ccccn1`?
CYP2C19 activ: 1.1; CYP2C19 inhib: -7.0; CYP2C9 inh: -14.7; CYP2C9 activ: 1.1; Cav3 T inh: 0.122

How did O=C(CSc1nnc(CNc2ccc(F)cc2)n1-c1ccccc1)N1CCOCC1 do in these assays?
Cav3 T inh: 1.34

Results for CC1CN(c2ccc(S(=O)(=O)N3CCOCC3)cn2)CC(C)O1 (stereo not given) ?
CYP2C19 activ: 1.2; CYP2C19 inhib: -19.2; CYP2C9 inh: -2.2; CYP2C9 activ: 1; Cav3 T inh: 1.34
